The record followed here is publication PMC7862700, “An all-to-all approach to the identification of sequence-specific readers for epigenetic DNA modifications on cytosine”.

Common to all, as to assay: DAPPL (digital affinity profiling via proximity ligation, sequencing); 10 mM Tris-HCl pH 7.5, 50 mM NaCl, 1 mM DTT, 4% glycerol, room temperature, 30 min; GST-TFs on glutathione beads, 16-mer random dsDNA library, 0.1% formaldehyde crosslink after washing; high values mean tight binding
Details in all cases: protein: recombinant; tags: N-terminal GST; dsDNA, one strand shown

In test [1] the target is T1, FLI1 (Homo sapiens, UniProt Q01543 1-452).
T1 sequence: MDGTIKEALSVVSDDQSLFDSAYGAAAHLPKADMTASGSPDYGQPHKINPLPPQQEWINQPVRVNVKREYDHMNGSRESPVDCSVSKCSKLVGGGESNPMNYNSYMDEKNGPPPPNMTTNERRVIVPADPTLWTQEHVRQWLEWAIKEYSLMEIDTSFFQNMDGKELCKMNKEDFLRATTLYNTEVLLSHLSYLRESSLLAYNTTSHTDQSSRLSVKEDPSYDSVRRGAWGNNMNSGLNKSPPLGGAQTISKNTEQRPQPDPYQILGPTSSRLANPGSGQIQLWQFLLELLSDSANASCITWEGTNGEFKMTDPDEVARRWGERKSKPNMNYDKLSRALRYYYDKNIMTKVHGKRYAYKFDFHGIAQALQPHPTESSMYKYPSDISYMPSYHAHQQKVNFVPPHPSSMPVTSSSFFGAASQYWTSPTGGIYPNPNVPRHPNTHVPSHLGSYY
Summed up:
(§1)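 Pools were built from human transcription factors expressed in yeast as GST fusions, captured on glutathione beads and DNA-barcoded, along with a tag-only sample. Incubation with 200 nmole of a 16-mer random double-stranded DNA library lasted 30 min at room temperature in Tris/NaCl/DTT/glycerol buffer, and was followed by washing, 0.1% formaldehyde crosslinking, proximity ligation, PCR amplification and Illumina NextSeq500 sequencing. Binding signal is the quotient of each hexamer's read frequency for a factor and its frequency for the tag-only sample.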

Test [2] addresses T2, ELK1 (Homo sapiens, UniProt P19419 1-428).
T2 sequence: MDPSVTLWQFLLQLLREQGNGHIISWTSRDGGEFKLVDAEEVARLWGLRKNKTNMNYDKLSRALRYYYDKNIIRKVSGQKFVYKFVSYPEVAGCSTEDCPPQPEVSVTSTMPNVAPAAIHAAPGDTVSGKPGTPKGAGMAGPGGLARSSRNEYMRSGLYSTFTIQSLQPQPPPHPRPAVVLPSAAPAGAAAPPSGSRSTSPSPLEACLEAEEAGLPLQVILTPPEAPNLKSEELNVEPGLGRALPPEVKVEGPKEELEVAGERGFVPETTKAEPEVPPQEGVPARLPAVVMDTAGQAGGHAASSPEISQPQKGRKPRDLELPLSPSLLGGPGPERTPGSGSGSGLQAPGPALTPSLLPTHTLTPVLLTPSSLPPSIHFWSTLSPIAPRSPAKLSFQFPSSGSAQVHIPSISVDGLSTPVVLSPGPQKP
Summed up: as §1

In test [3] the target is T3, GABPA (Homo sapiens, UniProt Q06546 1-454).
T3 sequence: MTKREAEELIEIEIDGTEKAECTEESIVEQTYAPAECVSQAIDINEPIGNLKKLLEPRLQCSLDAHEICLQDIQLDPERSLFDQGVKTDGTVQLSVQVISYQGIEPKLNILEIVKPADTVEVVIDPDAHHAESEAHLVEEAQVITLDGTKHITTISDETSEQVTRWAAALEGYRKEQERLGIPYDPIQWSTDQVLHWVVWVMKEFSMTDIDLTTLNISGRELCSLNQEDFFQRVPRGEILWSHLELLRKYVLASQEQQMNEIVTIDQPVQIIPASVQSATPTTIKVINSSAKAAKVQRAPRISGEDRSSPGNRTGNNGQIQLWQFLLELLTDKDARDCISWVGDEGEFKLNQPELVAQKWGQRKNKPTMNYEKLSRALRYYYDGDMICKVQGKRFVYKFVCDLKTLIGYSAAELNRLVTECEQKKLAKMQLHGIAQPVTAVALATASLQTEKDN
Summed up: as §1

Test [4] deals with T4, ERG (Homo sapiens, UniProt P11308 1-479).
T4 sequence: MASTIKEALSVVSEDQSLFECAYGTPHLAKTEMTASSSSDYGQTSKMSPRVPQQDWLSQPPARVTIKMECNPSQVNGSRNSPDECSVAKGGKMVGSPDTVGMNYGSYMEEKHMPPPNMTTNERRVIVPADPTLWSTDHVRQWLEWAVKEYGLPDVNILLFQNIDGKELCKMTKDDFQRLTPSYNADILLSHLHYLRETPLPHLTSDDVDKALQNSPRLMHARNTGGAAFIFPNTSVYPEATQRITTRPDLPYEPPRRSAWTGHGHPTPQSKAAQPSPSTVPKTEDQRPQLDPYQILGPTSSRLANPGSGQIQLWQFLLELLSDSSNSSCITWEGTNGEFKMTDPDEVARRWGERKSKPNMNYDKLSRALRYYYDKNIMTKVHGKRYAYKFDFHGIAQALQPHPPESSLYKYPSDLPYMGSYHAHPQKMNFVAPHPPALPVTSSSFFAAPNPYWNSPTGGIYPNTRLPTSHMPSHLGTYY
Summed up:
as §1

For test [5], the target named is ELF1 (Homo sapiens, UniProt P32519 1-619). Summed up: as §1
ELF1, sequence (P32519 whole entry): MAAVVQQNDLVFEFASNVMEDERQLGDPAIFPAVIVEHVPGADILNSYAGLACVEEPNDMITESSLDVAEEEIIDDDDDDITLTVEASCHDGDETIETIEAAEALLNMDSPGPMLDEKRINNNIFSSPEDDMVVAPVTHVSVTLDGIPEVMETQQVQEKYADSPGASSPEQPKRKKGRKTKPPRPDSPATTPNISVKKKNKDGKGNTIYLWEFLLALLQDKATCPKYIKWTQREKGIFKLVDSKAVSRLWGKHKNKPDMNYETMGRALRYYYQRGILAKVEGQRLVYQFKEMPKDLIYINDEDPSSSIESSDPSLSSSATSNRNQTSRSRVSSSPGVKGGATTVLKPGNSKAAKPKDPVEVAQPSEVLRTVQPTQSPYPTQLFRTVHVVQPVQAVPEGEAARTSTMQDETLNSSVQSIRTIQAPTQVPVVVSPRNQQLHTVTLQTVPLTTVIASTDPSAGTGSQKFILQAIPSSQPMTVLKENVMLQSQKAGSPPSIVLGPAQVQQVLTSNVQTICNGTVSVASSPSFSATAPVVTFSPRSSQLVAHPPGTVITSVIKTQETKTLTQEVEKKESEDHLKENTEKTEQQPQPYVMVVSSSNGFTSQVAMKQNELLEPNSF
Test [6] concerns the target T5, EHF (Homo sapiens, UniProt Q9NZC4 1-300).
T5 sequence: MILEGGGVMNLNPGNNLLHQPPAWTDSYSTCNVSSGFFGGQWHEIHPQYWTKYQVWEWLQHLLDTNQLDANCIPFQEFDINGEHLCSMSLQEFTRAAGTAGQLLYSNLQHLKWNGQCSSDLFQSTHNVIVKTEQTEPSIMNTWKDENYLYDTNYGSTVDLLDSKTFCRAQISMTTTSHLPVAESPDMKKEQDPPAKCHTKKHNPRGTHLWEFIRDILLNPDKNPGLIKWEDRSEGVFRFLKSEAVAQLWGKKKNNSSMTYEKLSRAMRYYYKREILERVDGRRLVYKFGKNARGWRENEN
In outline: as §1

The target of test [7] is SPI1 (Homo sapiens, UniProt P17947 1-270). Summed up:
as §1

In test [8] the target is SPIB (Homo sapiens, UniProt Q01892 1-262). Summed up: as §1
SPIB, sequence (Q01892 whole entry): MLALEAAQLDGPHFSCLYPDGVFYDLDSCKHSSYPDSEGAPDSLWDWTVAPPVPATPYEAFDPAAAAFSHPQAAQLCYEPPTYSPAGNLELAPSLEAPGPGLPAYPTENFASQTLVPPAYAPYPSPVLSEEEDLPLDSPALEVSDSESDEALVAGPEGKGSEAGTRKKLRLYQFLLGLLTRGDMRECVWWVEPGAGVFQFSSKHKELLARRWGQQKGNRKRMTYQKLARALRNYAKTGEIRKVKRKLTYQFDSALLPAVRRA
Test [9] addresses T6, ELK3 (Homo sapiens, UniProt P41970 1-407).
T6 sequence: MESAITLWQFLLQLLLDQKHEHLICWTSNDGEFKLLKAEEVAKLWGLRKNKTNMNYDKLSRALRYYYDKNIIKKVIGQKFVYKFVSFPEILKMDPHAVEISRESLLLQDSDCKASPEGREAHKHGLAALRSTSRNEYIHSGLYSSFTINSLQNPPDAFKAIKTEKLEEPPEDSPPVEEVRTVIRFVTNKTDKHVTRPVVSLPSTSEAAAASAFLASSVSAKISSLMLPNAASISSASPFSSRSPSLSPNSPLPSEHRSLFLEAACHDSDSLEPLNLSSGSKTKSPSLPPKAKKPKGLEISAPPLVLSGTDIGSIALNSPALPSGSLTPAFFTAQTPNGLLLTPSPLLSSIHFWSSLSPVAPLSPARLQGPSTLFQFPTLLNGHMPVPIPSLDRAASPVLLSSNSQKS
Summed up: as §1

The target in test [10] is T7, FEV (Homo sapiens, UniProt Q99581 1-238).
T7 sequence: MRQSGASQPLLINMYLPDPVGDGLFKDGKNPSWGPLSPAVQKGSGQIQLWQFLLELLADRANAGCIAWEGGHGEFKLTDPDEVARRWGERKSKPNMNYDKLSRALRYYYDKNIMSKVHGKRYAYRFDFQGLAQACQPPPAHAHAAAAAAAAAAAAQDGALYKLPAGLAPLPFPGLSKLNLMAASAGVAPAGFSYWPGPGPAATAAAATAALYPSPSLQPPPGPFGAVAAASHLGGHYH
Summed up: as §1

The target in test [11] is ETV5 (Homo sapiens, UniProt P41161 1-510). Summed up:
as §1

Test [12] deals with ELF4 (Homo sapiens, UniProt Q99607 1-663). Summed up:
as §1

The target of test [13] is ETV1 (Homo sapiens, UniProt P50549 1-477). Summed up:
as §1

In test [14] the target is T8, ERF (Homo sapiens, UniProt P50548 1-548).
T8 sequence: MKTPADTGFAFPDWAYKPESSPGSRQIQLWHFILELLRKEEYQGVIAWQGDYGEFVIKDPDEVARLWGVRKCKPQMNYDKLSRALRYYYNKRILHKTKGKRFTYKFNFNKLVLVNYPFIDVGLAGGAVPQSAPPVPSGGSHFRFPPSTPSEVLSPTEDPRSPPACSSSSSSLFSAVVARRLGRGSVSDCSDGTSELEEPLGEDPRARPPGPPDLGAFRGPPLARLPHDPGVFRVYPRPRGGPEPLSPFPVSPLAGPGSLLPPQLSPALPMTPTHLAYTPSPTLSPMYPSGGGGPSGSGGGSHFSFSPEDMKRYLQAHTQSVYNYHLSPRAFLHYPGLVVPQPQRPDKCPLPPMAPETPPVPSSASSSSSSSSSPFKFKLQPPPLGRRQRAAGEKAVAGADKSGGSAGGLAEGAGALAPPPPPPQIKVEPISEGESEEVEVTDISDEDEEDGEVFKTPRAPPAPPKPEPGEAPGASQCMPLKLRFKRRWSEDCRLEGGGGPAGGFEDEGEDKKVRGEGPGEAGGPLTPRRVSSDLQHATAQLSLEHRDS
In outline:
as §1

The target of test [15] is T9, ETV3L (Homo sapiens, UniProt Q6ZN32 1-361).
T9 sequence: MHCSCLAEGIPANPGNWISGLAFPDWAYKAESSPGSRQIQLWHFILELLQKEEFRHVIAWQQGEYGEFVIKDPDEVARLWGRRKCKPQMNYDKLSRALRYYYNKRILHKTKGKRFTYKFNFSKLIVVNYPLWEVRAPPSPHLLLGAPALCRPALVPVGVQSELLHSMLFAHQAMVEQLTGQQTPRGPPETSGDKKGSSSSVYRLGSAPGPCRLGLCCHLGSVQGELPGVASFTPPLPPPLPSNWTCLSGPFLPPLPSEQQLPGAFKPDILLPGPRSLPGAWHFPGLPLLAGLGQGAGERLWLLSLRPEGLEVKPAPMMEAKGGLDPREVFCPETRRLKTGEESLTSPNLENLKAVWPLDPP
Summed up:
as §1

In test [16] the target is T10, ETS2 (Homo sapiens, UniProt P15036 1-469).
T10 sequence: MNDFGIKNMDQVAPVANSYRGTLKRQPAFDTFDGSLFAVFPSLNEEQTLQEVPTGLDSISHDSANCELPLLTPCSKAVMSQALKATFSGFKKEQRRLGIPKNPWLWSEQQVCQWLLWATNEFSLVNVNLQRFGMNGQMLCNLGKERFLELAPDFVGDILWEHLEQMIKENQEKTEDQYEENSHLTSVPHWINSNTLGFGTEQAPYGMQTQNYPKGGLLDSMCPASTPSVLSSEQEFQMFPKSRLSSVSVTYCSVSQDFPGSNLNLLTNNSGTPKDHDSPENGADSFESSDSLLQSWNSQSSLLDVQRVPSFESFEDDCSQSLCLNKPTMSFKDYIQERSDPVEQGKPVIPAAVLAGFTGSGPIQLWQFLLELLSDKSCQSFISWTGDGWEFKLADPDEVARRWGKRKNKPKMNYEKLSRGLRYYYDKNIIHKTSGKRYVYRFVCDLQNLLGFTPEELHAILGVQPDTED
Summed up: as §1

Test [17] deals with T11, ELF5 (Homo sapiens, UniProt Q9UKW6-2 1-255).
T11 sequence: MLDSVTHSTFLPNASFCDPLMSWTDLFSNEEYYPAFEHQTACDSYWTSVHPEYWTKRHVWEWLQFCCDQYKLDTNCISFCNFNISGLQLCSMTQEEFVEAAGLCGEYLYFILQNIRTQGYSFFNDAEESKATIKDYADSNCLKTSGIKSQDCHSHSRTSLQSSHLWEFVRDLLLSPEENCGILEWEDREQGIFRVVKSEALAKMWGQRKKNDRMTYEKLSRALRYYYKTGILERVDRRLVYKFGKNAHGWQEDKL
Summed up: as §1

In test [18] the target is T12, ETV3 (Homo sapiens, UniProt P41162-2 1-143).
T12 sequence: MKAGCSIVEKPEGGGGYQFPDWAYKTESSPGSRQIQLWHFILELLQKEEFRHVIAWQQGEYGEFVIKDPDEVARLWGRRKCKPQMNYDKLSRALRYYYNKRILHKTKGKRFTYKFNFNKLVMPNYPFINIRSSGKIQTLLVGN
Summed up: as §1

In test [19] the target is ETV6 (Homo sapiens, UniProt P41212 1-452). In outline:
as §1

ETV5, sequence (P41161 whole entry): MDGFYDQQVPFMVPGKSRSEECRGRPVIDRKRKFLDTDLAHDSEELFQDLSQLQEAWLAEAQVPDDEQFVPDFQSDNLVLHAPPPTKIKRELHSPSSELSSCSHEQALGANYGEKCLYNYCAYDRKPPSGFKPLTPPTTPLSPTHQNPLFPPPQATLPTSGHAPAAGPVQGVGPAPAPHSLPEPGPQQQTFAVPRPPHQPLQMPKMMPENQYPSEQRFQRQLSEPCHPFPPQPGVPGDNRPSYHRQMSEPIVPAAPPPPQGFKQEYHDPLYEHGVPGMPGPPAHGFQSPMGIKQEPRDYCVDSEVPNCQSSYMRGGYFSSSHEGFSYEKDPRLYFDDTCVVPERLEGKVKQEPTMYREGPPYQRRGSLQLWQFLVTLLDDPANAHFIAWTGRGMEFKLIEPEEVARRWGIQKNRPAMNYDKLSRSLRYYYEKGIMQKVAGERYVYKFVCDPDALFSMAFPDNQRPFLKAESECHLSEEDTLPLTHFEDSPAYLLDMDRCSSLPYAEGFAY
ETV6, sequence (P41212 whole entry): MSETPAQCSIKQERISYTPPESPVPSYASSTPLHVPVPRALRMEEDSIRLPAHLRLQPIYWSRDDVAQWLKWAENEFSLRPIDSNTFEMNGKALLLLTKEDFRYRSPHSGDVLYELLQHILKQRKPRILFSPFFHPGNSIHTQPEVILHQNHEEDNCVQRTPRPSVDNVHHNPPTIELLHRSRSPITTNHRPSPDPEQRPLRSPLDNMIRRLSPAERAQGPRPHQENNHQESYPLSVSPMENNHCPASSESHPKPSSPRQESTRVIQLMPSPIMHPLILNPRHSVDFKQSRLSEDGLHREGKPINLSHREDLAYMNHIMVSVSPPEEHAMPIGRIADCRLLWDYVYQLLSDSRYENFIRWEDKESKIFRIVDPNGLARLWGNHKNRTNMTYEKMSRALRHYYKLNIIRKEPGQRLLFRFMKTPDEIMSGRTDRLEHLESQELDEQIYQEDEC
ETV1, sequence (P50549 whole entry): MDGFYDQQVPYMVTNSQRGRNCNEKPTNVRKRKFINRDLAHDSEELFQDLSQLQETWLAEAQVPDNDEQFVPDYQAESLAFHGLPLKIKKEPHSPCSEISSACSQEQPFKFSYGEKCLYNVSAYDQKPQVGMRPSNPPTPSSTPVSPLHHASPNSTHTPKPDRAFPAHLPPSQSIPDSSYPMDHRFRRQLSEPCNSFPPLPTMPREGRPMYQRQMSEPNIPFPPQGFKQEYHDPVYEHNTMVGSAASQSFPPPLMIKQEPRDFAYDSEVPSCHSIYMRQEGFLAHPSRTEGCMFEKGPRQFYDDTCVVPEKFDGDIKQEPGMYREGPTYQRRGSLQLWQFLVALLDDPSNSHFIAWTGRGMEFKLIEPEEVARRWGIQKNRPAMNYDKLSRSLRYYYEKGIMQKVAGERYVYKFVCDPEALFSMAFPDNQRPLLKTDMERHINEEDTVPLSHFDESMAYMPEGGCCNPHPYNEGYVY
ELF4, sequence (Q99607 whole entry): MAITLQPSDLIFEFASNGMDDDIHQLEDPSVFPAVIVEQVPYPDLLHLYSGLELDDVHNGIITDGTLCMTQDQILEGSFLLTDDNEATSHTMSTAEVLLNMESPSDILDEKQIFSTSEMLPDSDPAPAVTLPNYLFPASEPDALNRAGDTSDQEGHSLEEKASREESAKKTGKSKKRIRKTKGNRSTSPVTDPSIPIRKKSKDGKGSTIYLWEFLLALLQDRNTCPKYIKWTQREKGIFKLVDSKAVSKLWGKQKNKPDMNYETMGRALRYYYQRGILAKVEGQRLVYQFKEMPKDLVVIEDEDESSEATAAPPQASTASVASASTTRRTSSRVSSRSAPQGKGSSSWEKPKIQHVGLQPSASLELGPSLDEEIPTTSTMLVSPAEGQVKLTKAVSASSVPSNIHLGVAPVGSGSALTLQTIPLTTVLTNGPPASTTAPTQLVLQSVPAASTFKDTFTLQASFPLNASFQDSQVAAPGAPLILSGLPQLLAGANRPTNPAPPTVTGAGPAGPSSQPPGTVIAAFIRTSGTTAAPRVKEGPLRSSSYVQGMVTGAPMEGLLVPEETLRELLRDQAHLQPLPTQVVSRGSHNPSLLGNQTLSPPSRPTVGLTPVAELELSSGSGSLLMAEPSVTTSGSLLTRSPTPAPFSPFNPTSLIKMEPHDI

As to TCATAC, the binding signal in [1] was 1.08 fold enrichment (6-mer frequency, TF over GST control); in test [2], 1.1 fold enrichment (6-mer frequency, TF over GST control); in test [3], 1.09 fold enrichment (6-mer frequency, TF over GST control); in [4], 1.14 fold enrichment (6-mer frequency, TF over GST control); in test [5] it was 1.15 fold enrichment (6-mer frequency, TF over GST control); in [6], 1.02 fold enrichment (6-mer frequency, TF over GST control). Moreover, the binding signal in [7] was 1.13 fold enrichment (6-mer frequency, TF over GST control); in test [8], 1.16 fold enrichment (6-mer frequency, TF over GST control); in test [9], 1.17 fold enrichment (6-mer frequency, TF over GST control); in test [10], 1.07 fold enrichment (6-mer frequency, TF over GST control); in test [11] it was 1.02 fold enrichment (6-mer frequency, TF over GST control); in test [12], 1.07 fold enrichment (6-mer frequency, TF over GST control). The binding signal was 1.14 fold enrichment (6-mer frequency, TF over GST control) in test [13]; 1.2 fold enrichment (6-mer frequency, TF over GST control) in test [14]; 1.13 fold enrichment (6-mer frequency, TF over GST control) in test [15]; 1.06 fold enrichment (6-mer frequency, TF over GST control) in test [16]; 1.09 fold enrichment (6-mer frequency, TF over GST control) in test [17]; 1.01 fold enrichment (6-mer frequency, TF over GST control) in [18]. Also, the binding signal in [19] was 1.01 fold enrichment (6-mer frequency, TF over GST control).
